Measured values: PubChem BioAssay
Values joined by “and” are separate entries in the source; they are usually repeats but may differ in a detail not shown here. Identical values can stand only once. Inconclusive results are not listed. Active and inactive are the calls of the source.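 How the source made its calls, unless noted: active means normalized viability below 100% at a tested concentration; inactive means the rest.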

Assays:
[1] = stimulators of nuclear beta-catenin in C2C12, primary screen, imaging, WNT3A-conditioned medium, mouse C2C12, NPC library (AID 1117326; in the data active means nuclear beta-catenin stimulation mostly above about 4.2%, no sharp cut-off; inactive means mostly below about 10%); conditions: stronger effect = higher value
[2] = stimulators of insulin release from INS-1E, primary screen, cell-based, 5 mM glucose, NPC library (AID 1117329;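 active means compound raises insulin release from rat beta cells at 5 mM glucose, no numeric limit stated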); conditions: rat INS-1E insulin secretion, at 10 µM, stronger effect = higher value
[3] = growth inhibition of GSK3B-pretreated HCT116 cells – cell-based, CellTiter-Glo, 0.2 to 20 µM (AID 1117336;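 active means compounds lowering colon cancer cell viability after pretreatment blocking the GSK3B kinase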); conditions: HCT116 viability after GSK3B inhibitor, at 20 µM, stronger effect = higher value
[4] = inhibition of endothelial tube formation, primary screen, imaging, VEGF stimulated, CD31 staining, tube area, NPC library (AID 1117340;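 active means compound that reduces growth-factor-driven endothelial tube area in a mixed cell culture, no cutoff stated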); conditions: VEGF-stimulated ADSC/ECFC co-culture, at 10 µM, stronger effect = higher value
[5] = glucagon-like peptide 1 release enhancers, primary assay, NCI-H716 cell line, NPC library (AID 1117341;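 active means compound raises GLP1 secretion from the human gut endocrine cells, with no numeric limit stated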); conditions: NCI-H716 cells, at 10 µM, stronger effect = higher value
[6] = HCT116 colon cancer cell growth inhibition, primary screen, CellTiter-Glo luminescence, NPC library (AID 1117342;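 active means compounds that lower survival of HCT116 colon cancer cells in the luminescence readout, no numeric limit stated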); conditions: at 20 µM (top of the series)
[7] = CellTiter-Glo luminescent readout of SW480 viability loss, NPC library primary (AID 1117343;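 active means compounds that lower viability of the colon cancer cells in the luminescence readout, with no numeric limit stated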); conditions: CellTiter-Glo luminescence; at 20 µM (top of the series) unless noted
[8] = decreased DLD-1 cellular survival, CellTiter-Glo luminescent readout, NPC compound collection, primary HTS (AID 1117346;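 active means compounds that lower survival of DLD-1 colon cancer cells in the luminescence readout, no cutoff given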); conditions: DLD-1 viability, CellTiter-Glo luminescence; at 20 µM (top of the series)
[9] = growth inhibition of DIPG glioma cells, dose response, cell-based, JHH-DIPG-1, MIPE4.0, CellTiter-Glo, qHTS (AID 1347062; cut-off not given, nearly all actives have AC50 up to about 27 µM;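 on AC50: cells exposed to compound for two days before readout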); conditions: JHH-DIPG-1 viability, CellTiter-Glo ATP luminescence
[10] = SU-DIPG-VI glioma cell viability, MIPE4.0 library, CellTiter-Glo luminescence, qHTS (AID 1347066; cut-off not given, nearly all actives have AC50 up to about 30 µM;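 further: cells exposed to compound for 48 hours before readout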); conditions: CellTiter-Glo ATP luminescence
[11] = sensitizers of A549 cells to miR-34 induction, primary screen, imaging, A549 dox-inducible miR-34, nuclei and caspase counts (AID 1347080;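 active means compounds whose cell count with miR-34 switched on is under 0.7 times the count with it off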); conditions: A549 miR-34 inducible, Hoechst nuclei count, 48 h
[12] = survival rescue of mitochondrial mutant cells in low glucose, primary screen, MELAS cybrids, Rieske KO mouse fibroblasts, CellTiter-Glo (AID 1508586;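 active means mean z-score across replicates of 1.96 or higher in either the MELAS or the Rieske mutant cell line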;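 further: z relative to plate mean and SD of compound and empty wells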)
[13] = ovarian cancer cell viability with rucaparib, profiling panel, oncology-focused library, rucaparib conditional (AID 1508598); conditions: patient-derived ovarian cancer cells, CellTiter-Glo viability, 144 h, stronger effect = lower value
[14] = growth inhibition of DIPG glioma cells, dose response, cell-based, SU-DIPG-IV, MIPE4.0, CellTiter-Glo, qHTS (AID 1347063; cut-off not given, nearly all actives have AC50 up to about 30 µM;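 further: compound exposure lasted 48 hours before the viability readout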); conditions: SU-DIPG-IV viability, CellTiter-Glo ATP luminescence
[15] = phospholipid biosynthesis inhibitors in animal cells, primary screen, cell-based, LOPAC library, screen 4 (AID 1347384; call rule not given here); conditions: phospholipid biosynthesis inhibition screen, at 10 µM
[16] = viability rescue of complex I mutant cybrids, primary screen, cell-based, galactose medium, ATP luminescence (AID 1645843;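 active means z-score of at least 1.8 in each of two replicates, scored against plate mean and spread of sample wells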;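 further: positive z means more ATP and so rescue of galactose-driven cybrid death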); conditions: complex I mutant cybrid cells, 72 h, stronger effect = higher value
[17] = liver-stage malaria parasite growth inhibition, primary screen, cell-based, HepG2, luciferase luminescence, HepG2 viability (AID 624349; in the data active means parasite load remaining mostly below about 12%, no sharp cut-off; inactive means mostly above about 10%;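 further: 100% = mean of DMSO negative control wells on the same plate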); conditions: P. berghei liver stage in HepG2, luciferase luminescence, concentration not given here; parasite load remaining: stronger effect = lower value; viability: measured here: HepG2 viability without parasites
[18] = stronger effect = lower value, cell number ratio, induced over uninduced
[19] = measured here: relative caspase fold change +Dox/-Dox
[20] = measured here: total cells with miR-34 induction, stronger effect = lower value
[21] = measured here: total cells without miR-34 induction
[22] = MELAS cybrid survival, CellTiter-Glo 48 h, stronger effect = higher value
[23] = Rieske KO mouse fibroblast survival, CellTiter-Glo 72 h
[24] = at 0.000305 µM, OCI-C5x cells, with rucaparib 10 µM, 100% = cells with rucaparib alone
[25] = at 0.000305 µM, OCI-C5x cells, without rucaparib
[26] = at 0.000305 µM, OCI-P5x cells, with rucaparib 20 µM, 100% = cells with rucaparib alone
[27] = at 0.000305 µM, OCI-P5x cells, without rucaparib
[28] = at 0.00122 µM, OCI-C5x cells, with rucaparib 10 µM, 100% = cells with rucaparib alone
[29] = at 0.00122 µM, OCI-C5x cells, without rucaparib
[30] = at 0.00122 µM, OCI-P5x cells, with rucaparib 20 µM, 100% = cells with rucaparib alone
[31] = at 0.00122 µM, OCI-P5x cells, without rucaparib
[32] = at 0.00488 µM, OCI-C5x cells, with rucaparib 10 µM, 100% = cells with rucaparib alone
[33] = at 0.00488 µM, OCI-C5x cells, without rucaparib
[34] = at 0.00488 µM, OCI-P5x cells, with rucaparib 20 µM, 100% = cells with rucaparib alone
[35] = at 0.00488 µM, OCI-P5x cells, without rucaparib
[36] = at 0.0195 µM, OCI-C5x cells, with rucaparib 10 µM, 100% = cells with rucaparib alone
[37] = at 0.0195 µM, OCI-C5x cells, without rucaparib
[38] = at 0.0195 µM, OCI-P5x cells, with rucaparib 20 µM, 100% = cells with rucaparib alone
[39] = at 0.0195 µM, OCI-P5x cells, without rucaparib
[40] = at 0.0781 µM, OCI-C5x cells, with rucaparib 10 µM, 100% = cells with rucaparib alone
[41] = at 0.0781 µM, OCI-C5x cells, without rucaparib
[42] = at 0.0781 µM, OCI-P5x cells, with rucaparib 20 µM, 100% = cells with rucaparib alone
[43] = at 0.0781 µM, OCI-P5x cells, without rucaparib
[44] = at 0.313 µM, OCI-C5x cells, with rucaparib 10 µM, 100% = cells with rucaparib alone
[45] = at 0.313 µM, OCI-C5x cells, without rucaparib
[46] = at 0.313 µM, OCI-P5x cells, with rucaparib 20 µM, 100% = cells with rucaparib alone
[47] = at 0.313 µM, OCI-P5x cells, without rucaparib
[48] = at 1.25 µM, OCI-C5x cells, with rucaparib 10 µM, 100% = cells with rucaparib alone
[49] = at 1.25 µM, OCI-C5x cells, without rucaparib
[50] = at 1.25 µM, OCI-P5x cells, with rucaparib 20 µM, 100% = cells with rucaparib alone
[51] = at 1.25 µM, OCI-P5x cells, without rucaparib
[52] = at 5 µM, OCI-C5x cells, with rucaparib 10 µM, 100% = cells with rucaparib alone
[53] = at 5 µM, OCI-C5x cells, without rucaparib
[54] = at 5 µM, OCI-P5x cells, with rucaparib 20 µM, 100% = cells with rucaparib alone
[55] = at 5 µM, OCI-P5x cells, without rucaparib

O=C(O)c1ccc(-n2nc(-c3ccccc3O)nc2-c2ccccc2O)cc1
active: viability decrease [3] 112% | tube area decrease [4] 102% | inhibition of viability [6] 112% | viability decrease (inhibition) [7] 130% | viability decrease (inhibition) [8] 93.6% | AC50 [10] 23.5 µM
-0.754: z-score [12, 23]
-2.6%: nuclear beta-catenin stimulation ([1]; stimulation, at 2 µM)
4300: cell count [11, 20]
inactive: nuclear beta-catenin stimulation ([1]; at 10 µM) 28.8% | insulin secretion stimulation [2] 0.8% | GLP1 secretion stimulation [5] 7.6% | outcome [9] | fold change [11, 18] 0.936 | z-score [12, 22] -0.00061
1.1: fold change [11, 19]
4600: cell count [11, 21]

Cc1ccc(Nc2nccc(N(C)c3ccc4c(C)n(C)nc4c3)n2)cc1S(N)(=O)=O
active: tube area decrease [4] 97.1% | viability decrease (inhibition) [7] 69.3% | viability [13, 24] 96.4% | viability [13, 25] 95.3% | viability [13, 26] 99% | viability [13, 31] 99.5% | viability [13, 33] 98.4% | viability [13, 35] 99.3% | viability [13, 36] 98.1% | viability [13, 38] 97.8% | viability [13, 39] 98.3% | viability [13, 42] 97.9% | viability [13, 43] 95.6% | viability [13, 45] 95.9% | viability [13, 47] 90.2% | viability [13, 49] 96.9% | viability [13, 50] 87.9% | viability [13, 51] 91.3% | viability [13, 54] 86% | viability [13, 55] 86%
5260 and 7730: cell count [11, 21]
1%: nuclear beta-catenin stimulation ([1]; stimulation, at 2 µM)
-0.2 and 1.1: z-score [12, 23]
inactive: nuclear beta-catenin stimulation ([1]; at 10 µM) 5.9% | insulin secretion stimulation [2] 4.9% | viability decrease [3] 20.9% | GLP1 secretion stimulation [5] -3.5% | inhibition of viability [6] 48.8% | viability decrease (inhibition) [8] 14.5% | outcome [9] | outcome [10] | fold change [11, 18] 0.9 and 0.786 | z-score [12, 22] -0.327 and -0.404 | viability [13, 27] 100% | viability [13, 28] 104% | viability [13, 29] 106% | viability [13, 30] 105% | viability [13, 32] 104% | viability [13, 34] 100% | viability [13, 37] 100% | viability [13, 40] 103% | viability [13, 41] 102% | viability [13, 44] 109% | viability [13, 46] 100% | viability [13, 48] 108% | viability [13, 52] 112% | viability [13, 53] 115%
4740 and 6080: cell count [11, 20]
1.31 and 0.946: fold change [11, 19]

CCCCN(CCCC)CC(O)c1cc(Cl)cc2c1-c1ccc(Cl)cc1/C2=C/c1ccc(Cl)cc1 (stereo not drawn)
active: AC50 [14] 26.4 µM
inactive: nuclear beta-catenin stimulation ([1]; at 10 µM) 0.5% | insulin secretion stimulation [2] -0.3% | viability decrease [3] 9.1% | tube area decrease [4] 25.1% | GLP1 secretion stimulation [5] -3.6% | inhibition of viability [6] 31% | viability decrease (inhibition) [7] 10.6% | viability decrease (inhibition) [8] 14.9% | outcome [9] | outcome [10] | fold change [11, 18] 1.04 | outcome [15] | z-score [16] 0.075
-0.3%: nuclear beta-catenin stimulation ([1]; stimulation, at 2 µM)
2.5: fold change [11, 19]
8560: cell count [11, 21]
8950: cell count [11, 20]

CN1CCCN=C1/C=C/c1cccs1
47.1% and 90.3%: viability [17]
9190: cell count [11, 20]
inactive: parasite load remaining [17] 31.2% and 87.7% | nuclear beta-catenin stimulation ([1]; at 10 µM) 1.3% | insulin secretion stimulation [2] 0.75% | viability decrease [3] 6.6% | tube area decrease [4] -9.9% | GLP1 secretion stimulation [5] 1.8% | inhibition of viability [6] 13.5% | viability decrease (inhibition) [7] 4.9% | viability decrease (inhibition) [8] -4.2% | fold change [11, 18] 0.92 | z-score [12, 22] 0.267
0%: nuclear beta-catenin stimulation ([1]; stimulation, at 2 µM)
9990: cell count [11, 21]
1.06: fold change [11, 19]
-0.214: z-score [12, 23]

COc1cc(Nc2c(C#N)cnc3cc(OCCCN4CCN(C)CC4)c(OC)cc23)c(Cl)cc1Cl
1100: cell count [11, 21]
-1%: nuclear beta-catenin stimulation ([1]; stimulation, at 2 µM)
inactive: nuclear beta-catenin stimulation ([1]; at 10 µM) 17.6% | insulin secretion stimulation [2] 2.2% | tube area decrease [4] 1.5% | fold change [11, 18] 0.893 | viability [13, 24] 120% | viability [13, 25] 107% | viability [13, 28] 121% | viability [13, 29] 109% | viability [13, 32] 119% | viability [13, 33] 107% | viability [13, 34] 101% | viability [13, 35] 102% | viability [13, 36] 122% | viability [13, 37] 104% | viability [13, 39] 102% | viability [13, 40] 132% | viability [13, 41] 111% | viability [13, 43] 103% | viability [13, 44] 125% | viability [13, 45] 101% | viability [13, 48] 113% | viability [13, 49] 108%
986: cell count [11, 20]
0.682: fold change [11, 19]
-0.399: z-score [12, 23]
active: viability decrease [3] 110% | GLP1 secretion stimulation [5] 47.9% | inhibition of viability [6] 113% | viability decrease (inhibition) [7] 132% | viability decrease (inhibition) [8] 102% | AC50 [9] 20.9 µM | AC50 [14] 20.9 µM | z-score [12, 22] 2.73 | viability [13, 26] 88.1% | viability [13, 27] 68.6% | viability [13, 30] 87.4% | viability [13, 31] 30.3% | viability [13, 38] 96.8% | viability [13, 42] 94.7% | viability [13, 46] 80.8% | viability [13, 47] 91% | viability [13, 50] 57.8% | viability [13, 51] 95.2% | viability [13, 52] 49.5% | viability [13, 53] 61.4% | viability [13, 54] 24.4% | viability [13, 55] 42%

CC(C)(C)C(=O)OCOP(=O)(COCCn1cnc2c(N)ncnc21)OCOC(=O)C(C)(C)C
5980 and 5100: cell count [11, 20]
72.7%: nuclear beta-catenin stimulation ([1]; stimulation, at 2 µM)
0.703 and 1.46: fold change [11, 19]
6600 and 5960: cell count [11, 21]
active: nuclear beta-catenin stimulation ([1]; at 10 µM) 79.6% | viability decrease [3] 95.4% | tube area decrease [4] 100% | inhibition of viability [6] 73.3% | viability decrease (inhibition) [7] 95.4% | viability decrease (inhibition) [8] 78.5% | AC50 [14] 7.43 µM | AC50 [10] 16.6 µM
0.795 and 0.351: z-score [12, 23]
inactive: insulin secretion stimulation [2] 3.5% | GLP1 secretion stimulation [5] 2.8% | fold change [11, 18] 0.906 and 0.857 | z-score [12, 22] -0.539 and -0.165 | z-score [16] -0.625
